FAS TE block = FAS thioesterase domain inhibitors, primary screen, biochemical, fluorescence intensity, uHTS; hit rate 0.67% among 360,000; inhibition, % at 15 µM; recombinant FAS-TE, OMFH fluorogenic substrate, fluorescence endpoint; AID 602261, 2012; Fatty acid synthase (Homo sapiens), P49327;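 active means compounds whose normalised, plate-corrected inhibition of enzyme fluorescence in the single-dose primary screen is 50% or more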
Cardio protect = cardioprotection against H2O2-induced cell death, primary screen, uHTS, H9c2 cells, ATPLite luminescence; hit rate 0.63% among 360,000; protection from H2O2 cell death, % at 20 µM; AID 588492, 2011; H9c2 cardiomyocytes, H2O2 injury protection, 2 h;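 active means compounds giving at least 50% protection of heart cells from peroxide-induced death in the single-dose screen, raw or plate-pattern-corrected value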
aDG glyco act = activators of alpha-DG glycosylation, primary screen, uHTS, Pro5-aDG cells, AlphaScreen; alpha-DG glycosylation AlphaScreen (IIH6); 0% Pro5, 100% B10-LARGE cell signal; activation, % at 10 µM; hit rate 0.22% among 360,000;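 active means activation of at least 8% versus controls, or a plate z-score of at least 8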;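 further: Pro5 are CHO cells carrying HIG-tagged alpha-DG that lacks glycosylation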
MPTP block = mitochondrial permeability transition pore inhibitors, primary screen, biochemical, isolated mouse mitochondria, absorbance; Ca2+ swelling absorbance, 30 min; inhibition, % at 10 µM; hit rate 1.4% among 360,000; AID 602449, 2012;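 active means inhibition of 50% or more, scaled per plate between neutral and stimulator controls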
CR mimetic SO = reduction of superoxide in aged yeast, primary screen, HTS. hit rate 0.18% among 330,000. AID 2690, 2010. S. cerevisiae aged cells, superoxide DHE fluorescence; active compounds read low. superoxide response (% of plate mean), % at 10 µM;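 active means superoxide response under a set limit, about three screen SD below normal, cut at about 65% in these data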;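 further: yeast aged for seven days with compound at 30 °C before DHE staining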
SUMO Mot1 rescue = yeast Mot1-301 growth rescue at high temperature, primary screen, SUMOylation pathway inhibitor project, S. cerevisiae, ATP luminescence, 38.5C; hit rate 1% among 320,000; S. cerevisiae Mot1-301 growth rescue; percent above DMSO median, 100 means doubled; growth rescue, % at 18.8 µM; AID 2716, 2010;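 active means every valid replicate shows activation above 250% relative to neutral control wells; inactive means the rest, any valid replicate at or below 250%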
Yeast Mot1 SUMO = growth restoration of Mot1-301 yeast on galactose, dose response, SUMO pathway inhibitor project, whole organism, S. cerevisiae, ATP luminescence, cherry-picked samples; shares compounds with SUMO Mot1 rescue; S. cerevisiae Mot1-301 galactose growth, 24 h; -100 = growth of slx-deleted rescue strain; growth activity, percent, % at 42 µM; 2,300 tested, under 10 active;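 active means Signal drops as the depositor expects, and the fitted half-maximal dose is no more than ten times the top valid tested dose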;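 further: more negative values mean stronger growth rescue toward the control strain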
A number is an active result; – = inactive; · = no result given; + = active, no number. Hits are enriched below; roughly 3.8% of the tested compounds scored in any of these assays.

SMILES | FAS TE block | Cardio protect | aDG glyco act | MPTP block | CR mimetic SO | SUMO Mot1 rescue | Yeast Mot1 SUMO
CCCSc1nc(=O)n2cccc(C)c2n1 | – | – | – | – | – | 625.8 | –
CCOC(=O)CNC(=O)c1cccs1 | – | – | – | – | – | – | ·
CCCc1nc(NCc2ccccc2)c(C#N)c2c1CCCC2 | – | – | – | – | – | 789.2 | –
Cc1c(Cl)c([N+](=O)[O-])nn1CCCC(=O)N1CCN(c2ccccc2)CC1 | – | – | – | – | – | – | ·
Cc1ccc(Oc2ccc3c(c2)C(=O)N(c2ccc(S(=O)(=O)Nc4nccs4)cc2)C3=O)cc1 | – | – | – | – | – | – | ·
COCCn1c(N)c(N(Cc2ccccc2)C(=O)CN2C(=O)NC(C)(c3ccccc3)C2=O)c(=O)[nH]c1=O (stereo not given) | – | – | – | – | – | 530.9 | –
CC1C(=O)CC(c2ccccc2)N(C)C1c1ccccc1 (stereo not given) | – | – | – | – | – | 536.6 | –
CCN1CCN(CC(=O)Nc2cccc(C)c2C)C(=O)C1=O | – | – | – | – | – | 518 | –
COCCN1CCN(C(=O)c2cc(COc3ccc(F)cc3F)on2)CC1 | – | – | – | – | – | – | ·
Cc1[nH]oc(=O)c1N=Nc1ccccc1 | – | – | – | – | – | 465 | –
O=c1[nH][nH]c(=O)c2cc([N+](=O)[O-])ccc12 | – | – | – | – | – | – | ·
CC(C)C(=O)NCCSc1c[nH]c2ccccc12 | – | – | – | – | – | 598.0 | –
Cc1cc(OCC(=O)OCC(=O)N2CCCc3ccccc32)ccc1Cl | – | – | – | – | · | · | ·
CC(C)C1OC2(C)OC(=N)C1(C#N)C(C#N)(C#N)C2c1ccccc1 (stereo not given) | – | – | – | – | – | 414 | –
CCOC(=O)[C@H]1[C@H]2COc3ccc(OC)cc3[C@@H]2N2C(=O)c3cc(C)ccc3NC(=O)[C@@]12C | – | – | – | – | · | – | ·
COc1ccc(C(=O)NCC(=O)OCC(=O)NC(=O)c2ccc(C(C)(C)C)cc2)cc1OC | – | – | – | – | – | – | ·
Cc1cc(Br)ccc1NC(=O)C1C2CCC(O2)C1C(=O)O (stereo not given) | – | – | – | – | – | – | ·
CCCNC(=S)Nc1ccc(Br)cc1 | – | – | – | – | – | – | ·
CC(=O)Nc1ccc(S(=O)(=O)N(C)CC(=O)Nc2ccc(Br)cc2F)cc1 | – | – | – | – | – | 513 | –
Oc1ccc(C2=CSC3=NCCN23)cc1O | – | – | – | – | – | 718 | –
c1coc(C2OCC3(CO2)COC(c2ccco2)OC3)c1 (stereo not given) | – | – | – | – | – | 523 | –
COc1ccc(-c2nnc(-c3cc4c(ccc5ccccc54)oc3=O)o2)cc1 | – | – | – | – | – | 574 | –
CCc1nc2c(OCc3ccc(Cl)cc3Cl)cccn2c1N(C)C(=O)C1CC1 | – | – | – | – | · | · | ·
COC/C=C/C1=CC2=CC(=O)C(C)(OC(=O)c3cnc4ccccc4n3)C(=O)C2=CN1CCOC (stereo not given) | – | – | – | – | – | 519 | –
Cc1ccc2nc(NC(=O)CNS(=O)(=O)c3ccc(Br)s3)sc2c1 | – | – | – | – | – | 520 | –
SMILES | FAS TE block | Cardio protect | aDG glyco act | MPTP block | CR mimetic SO | SUMO Mot1 rescue | Yeast Mot1 SUMO
COc1cccc(CN2CCN(C(=O)c3cccc4ccccc34)CC2)c1OC | – | – | – | – | – | 735 | –
Oc1cccc(/C=N/Nc2cc(N3CCOCC3)nc(N3CCOCC3)n2)c1 | – | – | – | – | – | – | ·
COCCCNC(=O)c1cc(S(=O)(=O)N2CCC3(CC2)OCCO3)ccc1F | – | – | – | – | · | · | ·
CC1(c2nnnn2-c2ccc3c(c2)OCCO3)CCC(=O)N1CC1CCCCC1 (stereo not given) | – | · | – | – | · | · | ·
COC(=O)[C@@]12CCCCN1[C@H](c1ccc(-c3ccc(C(C)=O)cc3)cc1)[C@@H]1C(=O)N(C)C(=O)[C@@H]12 | – | – | – | – | – | 736.5 | –
O=C(/C=C/c1ccc(S(=O)(=O)N2CCOCC2)cc1)NCc1ccccc1F | – | – | – | – | – | – | ·
COc1ccc(NC(=O)Nc2ccccc2C(=O)N2CCCC2)cc1 | – | – | – | – | – | 739 | –
O=C(CSc1nnc(-c2ccccc2Cl)o1)N1CCOCC1 | – | – | – | – | – | – | ·
CC(C)(CNC(=O)c1cccs1)CNC(=O)c1cccs1 | – | – | – | – | – | 667 | –
CCC(CC)NC(=O)c1oc2ccccc2c1COc1ccccc1 | – | – | – | – | – | 518 | –
COCCCNS(=O)(=O)c1ccc(Oc2ncc(C(F)(F)F)cc2Cl)cc1 | – | – | – | – | – | + | –
COC(=O)c1ccccc1N(C)S(C)(=O)=O | – | – | – | – | – | 563 | –
CCCc1nc(NCCO)c(C#N)c2c1CCCC2 | – | – | – | – | – | – | ·
O=C(O)c1cccc(N2C(=O)C3C4C=CC(C4=C(c4ccccc4)c4ccccc4)C3C2=O)c1 (stereo not given) | – | – | – | – | – | 598.6 | –
Cc1ccc(C)c(N2C(=O)CC(Cc3ccc(Cl)cc3)C2=O)c1 (stereo not given) | – | – | – | – | – | – | ·
CCNCCNC(=O)c1c(O)c2c([nH]c1=O)CCCC2 | – | – | – | – | – | + | –
COc1ccc(C(=O)NCCS(=O)(=O)N2CCN(Cc3ccccc3)CC2)cc1 | – | – | – | – | – | – | ·
CN(Cc1c(C(=O)N/N=C/c2c(F)cccc2Cl)nnn1-c1nonc1N)C1CCCCC1 | – | – | – | – | · | · | ·
Nc1cc(=O)[nH]c(SCC(=O)N2CCC(Cc3ccccc3)CC2)n1 | – | – | – | – | – | – | ·
Nc1cc(Cl)ccc1N1CCOCC1 | – | – | – | – | – | 464.6 | –
O=C(COc1ccc(F)cc1)Nc1ccccc1N1CCOCC1 | – | – | – | – | – | – | ·
O=C(CCCC(=O)N(CC(=O)NC1CCCC1)c1cccc(F)c1)Nc1ccccn1 | – | – | – | – | – | 361.7 | –
O=C(NCCc1c[nH]c2ccccc12)c1cc(S(=O)(=O)N2CCCCC2)ccc1N1CCOCC1 | – | – | – | – | – | 449 | –
CCOC(=O)N1CCN(C(=O)c2ccc(Cn3c(=S)[nH]c4cc5c(cc4c3=O)OCO5)cc2)CC1 | – | – | – | – | – | – | ·

From PubChem BioAssay
